18 compounds from PubChem BioAssay can be followed below.

The structures appear in SMILES notation. Activity calls are given as the source filed them. How the calls were made is not given here.

Test [1] can be described thus: liver-stage malaria parasite load reduction – cell-based, known kinase inhibitor set, luminescence, hepatoma host viability (AID 624392).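 Further: infected cells incubated roughly two days before readout.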 The conditions noted are these: Plasmodium liver stage in hepatoma cells, luciferase luminescence, concentration not given here; liver cell % of control: measured here: host liver cell viability; parasite % of control: stronger effect = lower value.

Test [2] in a line: altered dexamethasone sensitivity, NF-kB reporter, cell-based, luciferase, IL-1B stimulus (AID 624486).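 On percent of negative control (+Dex): 100% = mean signal of vehicle control wells on the plate.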 The conditions noted are these: IL-1B + dexamethasone, luminescence; percent of negative control (+Dex): actives lie on both sides, concentration not given here; z-score: measured here: IL-1B alone, no Dex.
Test [3] deals with Cellular tumor antigen p53 (Homo sapiens) (UniProt P04637). Nature of the test: GFP-p53 level modulators in HPV16+ cells – imaging, known kinase inhibitor set, EGFP/DsRed ratio (AID 1053116).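 Further: cells exposed to compounds for 24 h at 37 °C before reading.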 To be noted: GFP-p53 stability, stronger effect = higher value; EGFP object count: measured here: GFP-p53 positive objects count.
Cellular tumor antigen p53 (Homo sapiens), sequence (P04637 whole entry, looked up): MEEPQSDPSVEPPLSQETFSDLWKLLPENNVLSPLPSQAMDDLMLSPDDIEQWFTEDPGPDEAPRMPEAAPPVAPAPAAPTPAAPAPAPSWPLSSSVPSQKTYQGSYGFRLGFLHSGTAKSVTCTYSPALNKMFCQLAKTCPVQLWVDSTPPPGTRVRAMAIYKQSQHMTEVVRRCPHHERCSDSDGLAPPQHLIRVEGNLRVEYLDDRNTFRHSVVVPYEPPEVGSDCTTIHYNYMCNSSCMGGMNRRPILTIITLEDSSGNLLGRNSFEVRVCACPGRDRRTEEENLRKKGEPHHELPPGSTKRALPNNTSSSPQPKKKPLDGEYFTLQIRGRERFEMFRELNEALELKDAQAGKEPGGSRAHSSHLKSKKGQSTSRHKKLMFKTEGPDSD
Test [4] in a line: inducers of IRF3 signaling, differentiated THP-1 – cell-based, PMA-stimulated THP-1, luminescence (AID 1053176). The conditions noted are these: PMA-differentiated THP-1, IRF3 reporter luminescence; stronger effect = higher value.

In the case of `Cn1cc(C2=C(c3cn(-c4ccccc4)c4ccccc34)C(=O)NC2=O)c2ccccc21`, in test [1], the liver cell % of control was determined as 108% and the parasite % of control was 63.3% (inactive). In test [2], the percent of negative control (+Dex) is 99% (inactive) and the z-score was found to be 0.65. In test [3], the EGFP object count is 3 and the EGFP/DsRed ratio was 0.0255 (inactive). Further, the fraction signal in test [4] is 0.01 (inactive).
For `Cn1cc(C2=C(Sc3ccccc3)C(=O)NC2=O)c2ccccc21`, in test [1], the liver cell % of control was 92.3% and the parasite % of control is 50.7% (inactive). Also, in test [2], the percent of negative control (+Dex) was 99.5% (inactive) and the z-score came out at 0.02. In addition, in test [3], the EGFP object count came to 2.5 and the EGFP/DsRed ratio was 0.0664 (inactive). For the same compound, the fraction signal in test [4] was 0.008 (inactive).
As for `O=C1NC(O)C(c2c[nH]c3ccccc23)=C1c1c[nH]c2ccccc12` (stereo unspecified), in test [1], the liver cell % of control worked out at 141% and the parasite % of control is 47.1% (inactive). In test [2], the percent of negative control (+Dex) was 93% (inactive) and the z-score stood at 0.455. Besides, in test [3], the EGFP object count stood at 4 and the EGFP/DsRed ratio was 0.15 (inactive). The fraction signal in test [4] is 0.001 (inactive).
Turning to `COc1cccc(C2=C(c3cn(C)c4cc(C)ccc34)C(=O)NC2=O)c1`, in test [1], the liver cell % of control came to 112% and the parasite % of control is 29% (inactive). In test [2], the percent of negative control (+Dex) is 98.5% (inactive) and the z-score is -1.5. Further, in test [3], the EGFP object count amounted to 24 and the EGFP/DsRed ratio was 0.336 (inactive). In addition, the fraction signal in test [4] is -0.005 (inactive).
Take `CN1CCN(CCc2cccc(C(=O)c3cnn(-c4ccc(F)cc4)c3N)c2)CC1`: in test [1], the liver cell % of control came to 112% and the parasite % of control is 51.1% (inactive). In addition, in test [2], the percent of negative control (+Dex) was 96.5% (inactive) and the z-score was determined as 1.1. Also, in test [3], the EGFP object count was 5 and the EGFP/DsRed ratio is 0.187 (inactive). Moreover, the fraction signal in test [4] is 0.0015 (inactive).
For `O=C1NC(=NCCc2ccccc2Cl)SC1=Cc1ccc2ncccc2c1`, in test [1], the liver cell % of control came out at 121% and the parasite % of control is 44.8% (inactive). In addition, in test [2], the percent of negative control (+Dex) was 90% (inactive) and the z-score worked out at 0. Further, in test [3], the EGFP object count came to 4.5 and the EGFP/DsRed ratio is 0.105 (inactive). In addition, the fraction signal in test [4] was -0.003 (inactive).
Take `Cn1cc(C2=C(c3cn(C)c4cc(Cl)ccc34)C(=O)NC2=O)c2ccccc21`: in test [1], the liver cell % of control was 82.6% and the parasite % of control is 48.4% (inactive). In test [2], the percent of negative control (+Dex) is 126% (active) and the z-score was -0.405. Besides, in test [3], the EGFP object count stood at 31 and the EGFP/DsRed ratio was 0.0945 (inactive). The fraction signal in test [4] is -0.009 (inactive).
Turning to `COc1cc[nH]c1C=C1C(=O)Nc2ccc(F)c(C#CC(O)C(N)C(C)O)c21` (stereo unspecified), in test [1], the liver cell % of control was found to be 76.5% and the parasite % of control is 46.6% (inactive). Also, in test [2], the percent of negative control (+Dex) is 135% (inactive) and the z-score was determined as 0.23. In addition, in test [3], the EGFP object count is 250 and the EGFP/DsRed ratio was 1.32 (inactive). In addition, the fraction signal in test [4] was 0.0035 (inactive).
Regarding `Cn1cc(C2=C(c3cn(C)c4c([N+](=O)[O-])cccc34)C(=O)NC2=O)c2ccccc21`, in test [1], the liver cell % of control came to 78.7% and the parasite % of control was 22.7% (inactive). In test [2], the percent of negative control (+Dex) was 102% (inactive) and the z-score is -0.03. Further, in test [3], the EGFP object count is 18.5 and the EGFP/DsRed ratio was 0.137 (inactive). In test [4], the fraction signal is -0.005 (inactive).
For `O=c1c(Oc2ccc(F)cc2F)cc2cnc(NC3CCOCC3)nc2n1CCCO`, in test [1], the liver cell % of control came to 122% and the parasite % of control is 71.8% (inactive). In addition, in test [2], the percent of negative control (+Dex) is 92% (inactive) and the z-score is -0.815. In test [3], the EGFP object count turned out to be 2.5 and the EGFP/DsRed ratio was 0.0231 (inactive). The fraction signal in test [4] was 0.0075 (inactive).
Consider `Cn1cc(C2=C(c3ccc(N)cc3)C(=O)NC2=O)c2ccccc21`, for which, in test [1], the liver cell % of control is 135% and the parasite % of control was 32.1% (inactive). Besides, in test [2], the percent of negative control (+Dex) was 100% (inactive) and the z-score is -0.99. Also, in test [3], the EGFP object count came to 28.5 and the EGFP/DsRed ratio is 0.493 (inactive). Also, the fraction signal in test [4] is -0.005 (inactive).
Take `Cn1cc(C2=C(c3cn(C)c4c(N)cccc34)C(=O)NC2=O)c2ccccc21`: in test [1], the liver cell % of control is 92.4% and the parasite % of control is 40.1% (inactive). In test [2], the percent of negative control (+Dex) is 108% (inactive) and the z-score is -1.47. Further, in test [3], the EGFP object count was 87.5 and the EGFP/DsRed ratio was 1.36 (active). The fraction signal in test [4] was -0.003 (inactive).
For the compound `Cn1cc(C2=C(c3cn(CCCCN)c4ccccc34)C(=O)NC2=O)c2ccccc21`, in test [1], the liver cell % of control was determined as 117% and the parasite % of control is 65.7% (inactive). In test [2], the percent of negative control (+Dex) was 98.5% (inactive) and the z-score amounted to 0.945. Also, in test [3], the EGFP object count was 3.5 and the EGFP/DsRed ratio was 0.117 (inactive). Moreover, the fraction signal in test [4] is 0.01 (inactive).
For `Cn1cc(C2=C(c3c4n(c5ccccc35)CCCC4)C(=O)NC2=O)c2ccccc21`, in test [1], the liver cell % of control is 77.8% and the parasite % of control is 85.7% (inactive). Further, in test [2], the percent of negative control (+Dex) is 100% (inactive) and the z-score worked out at 0.55. Further, in test [3], the EGFP object count was 5.5 and the EGFP/DsRed ratio was 0.0663 (inactive). The fraction signal in test [4] was 0.0055 (inactive).
As for `COc1ccc2c(c1)C(c1ccccc1Cl)=Nc1c(n[nH]c1C)N2`, in test [1], the liver cell % of control was determined as 81.2% and the parasite % of control is 28.8% (inactive). Moreover, in test [2], the percent of negative control (+Dex) is 92% (inactive) and the z-score is -0.45. Moreover, in test [3], the EGFP object count stood at 3 and the EGFP/DsRed ratio was 0.0722 (inactive). The fraction signal in test [4] is 0.0035 (inactive).
Consider `CN(C)CC#Cc1cccc(C(=O)c2cnn(-c3ccc(F)cc3)c2N)c1`, for which, in test [1], the liver cell % of control stood at 101% and the parasite % of control was 74.8% (inactive). Also, in test [2], the percent of negative control (+Dex) was 109% (inactive) and the z-score is 1.23. Besides, in test [3], the EGFP object count came to 3 and the EGFP/DsRed ratio is 0.0589 (inactive). Moreover, the fraction signal in test [4] is -0.001 (inactive).
As for `COc1ccc(N2Cc3cnc(Nc4ccccc4)nc3N(C3CCC(O)C3)C2=O)cc1` (stereo unspecified), in test [1], the liver cell % of control was 114% and the parasite % of control is 234% (inactive). Further, in test [2], the percent of negative control (+Dex) is 67% (active) and the z-score was -1.67. For the same compound, in test [3], the EGFP object count turned out to be 1.5 and the EGFP/DsRed ratio was 0.0589 (inactive). The fraction signal in test [4] was -0.007 (inactive).
`Cn1c(=O)c(Oc2ccc(F)cc2F)cc2cnc(NCCS(C)(=O)=O)nc21`: in test [1], the liver cell % of control came out at 117% and the parasite % of control was 60.7% (inactive). In test [2], the percent of negative control (+Dex) was 101% (inactive) and the z-score is 0.95. Besides, in test [3], the EGFP object count is 1 and the EGFP/DsRed ratio was 0.00515 (inactive). Further, the fraction signal in test [4] is 0.0015 (inactive).
